High-throughput results from PubChem.
CBX7 inh: blocks human CBX7 binding to H3K27me3 peptide; O95931; AlphaScreen His6-CBX7 / biotin-H3K27me3 peptide binding; active compounds read low; normalised signal (fraction of DMSO) (concentration not given with the values); actives 1.1% (n = 66,000); AID 1224903; in the data active = normalised signal below about 0.5
Target sequence (O95931 whole entry, looked up): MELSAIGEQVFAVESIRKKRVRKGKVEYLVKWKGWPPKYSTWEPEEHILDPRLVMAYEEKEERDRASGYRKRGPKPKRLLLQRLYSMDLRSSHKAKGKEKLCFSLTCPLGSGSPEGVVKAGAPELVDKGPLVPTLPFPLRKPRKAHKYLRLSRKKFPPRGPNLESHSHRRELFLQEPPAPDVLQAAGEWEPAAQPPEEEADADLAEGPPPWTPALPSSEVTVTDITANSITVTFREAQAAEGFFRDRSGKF
A number is an active result; 0 = inactive. Shown is part of a subset that was picked to be rich in hits.

SMILES | CBX7 inh
CCOC(=O)c1cnc2c(C(F)(F)F)cccc2c1Nc1ccc(O)cc1 | 0
CCCCCn1c(C(C)NC(=O)c2ccc(F)cc2)nc2ccccc21 (stereo not drawn) | 0
O=C(O)c1c[nH]c2ccc(S(=O)(=O)N3CCCCC3c3cccnc3)cc2c1=O (stereo not drawn) | 0.4
COc1ccc(-c2nnc(Nc3cccc(O)c3)c3ccccc23)cc1 | 0.43
COc1ccc(-n2ccnc2SCC(=O)Nc2cccc(C)c2)cc1 | 0
Oc1ccccc1C(CCN1CCOCC1)c1ccccc1 (stereo not drawn) | 0
Cc1cc(OCc2nc(-c3ccc(NC(=O)c4ccncc4)cc3)no2)ccc1Cl | 0
CC(C)(C)c1ccc(-c2nc3cc(NC(=O)c4ccccc4F)ccc3o2)cc1 | 0
CCCCN(C)S(=O)(=O)c1ccc(C(=O)Nc2ccc(-c3nc4ccccc4[nH]3)cc2)cc1 | 0
CC1=C(C(=O)Nc2cc(C)ccn2)C(c2cccc(Br)c2)C2=C(CCCC2=O)N1 (stereo not drawn) | 0
Cc1ccc(CNC(=O)CCc2c(C)nc3cc(-c4ccc(Cl)cc4)nn3c2C)cc1 | 0
Cc1ccnc(Nc2nc(-c3c(C)nc4cc(C)ccn34)cs2)c1 | 0
O=C(NCCC1=CCCCC1)C1CCN(S(=O)(=O)c2cccnc2)CC1 | 0
CCOc1cc([N+](=O)[O-])cc2c1C(=O)Nc1ccccc1O2 | 0
Cc1ccc(Cl)cc1NC(=O)c1csc2c1CCCCC2 | 0
CCCN1CCCc2cc(CN(CCCOC)C(=O)Nc3ccc(C)c(C)c3)ccc21 | 0
Cc1cc(C)c(OCC(O)Cn2cnc3ccccc32)c(C)c1 (stereo not drawn) | 0.48
CCc1ccc(NC(=O)c2cccc3c2C(=O)N(c2ccc(OC)cc2)C3)cc1 | 0
COc1ccccc1-n1cnc2cc(NCc3ccc(Cl)cc3)ccc21 | 0
N#Cc1nc(COc2cccc(Cl)c2)oc1N1CCCCCC1 | 0.45
CCc1ccc(CNC(=O)CCc2cn(Cc3ccccc3)c3ccccc23)cc1 | 0
COCc1nnc(NC(=O)c2ccc(S(=O)(=O)N(CC(C)C)CC(C)C)cc2)o1 | 0.0806
COc1ccccc1-c1csc(NC(=O)c2ccc(S(=O)(=O)N(C)c3ccccc3)cc2)n1 | 0
COc1ccc2[nH]c(C)c(CCNCC(C)Cc3ccc4c(c3)OCO4)c2c1 (stereo not drawn) | 0.34
O=S(=O)(Nc1nccs1)c1ccc(Nc2nnc(-c3ccc(Cl)cc3)c3ccccc23)cc1 | 0.23
SMILES | CBX7 inh
O=C(CCc1cn(Cc2ccccc2)c2ccccc12)NCc1ccccc1Cl | 0.489
CCN(CC)S(=O)(=O)c1ccc2c(c1)N(CC(=O)Nc1ccc(F)cc1F)C(=O)CS2 | 0
Cc1ccc(CNc2ccc3c(c2)ncn3C(C)(C)C)cc1 | 0.41
Cc1oc(-c2ccc(Cl)cc2)nc1CSCC(=O)NCCN1CCOCC1 | 0
Cc1ccc2nsnc2c1NC(=O)c1cc(Cl)ccc1Cl | 0
Cc1cc(Br)ccc1NC(=O)CNC(=O)Cn1cnc2sc(C)c(C)c2c1=O | 0
Cc1ccccc1OCC(=O)Nc1c(C(=O)c2ccc(Cl)cc2)oc2ccccc12 | 0
Cc1ccc(NCc2nc3ccccc3n2Cc2ccccc2)cc1 | 0
O=c1c(S(=O)(=O)c2ccc(F)cc2)c[nH]c2ccc(F)cc12 | 0
CC1CCN(S(=O)(=O)c2ccc(NC(=O)c3ccc(C(C)(C)C)cc3)cc2)CC1 | 0
CCN(CCCNC(=O)C1CC(=O)N(CCc2ccccc2)C1)c1cccc(C)c1 (stereo not drawn) | 0
CC(C)NC(=O)CCn1nc(-c2ccc(Cl)cc2)ccc1=O | 0
O=c1c(-c2cc(Br)ccc2NCc2ccccc2)nc2ccccc2n1Cc1ccccc1 | 0.37
CCCCc1nc2ccccc2c(NC(=O)CN2CCN(C(=O)c3ccco3)CC2)c1CCC | 0
CCOC(=O)c1cnc2ccccc2c1Nc1ccc(C)cc1 | 0
CCCCCc1ccc(-c2ccc(-c3noc(-c4ccc(OC)cc4)n3)cc2)nc1 | 0
COc1ccc(NC(=O)CN2C(=O)CSc3ncccc32)cc1OC | 0
CCCCNC(=O)c1cn(C)c2ccc(S(=O)(=O)N3CCC(C)CC3)cc2c1=O | 0
CC1=Nc2cc(C(=O)N3CCOCC3)ccc2Sc2ccc(Cl)cc21 | 0
CCOC(=O)c1cnc2c(OC)cccc2c1N1CCN(c2ccccc2F)CC1 | 0.43
COc1ccc(-c2nc3cnccn3c2Nc2ccccc2C)cc1 | 0
CCc1ccccc1NC(=O)c1cccc2c1C(=O)N(c1ccc(OC)cc1)C2 | 0.14
CC(C)c1ccc(Nc2c(-c3ccc(N(C)C)cc3)nc3ncccn23)cc1 | 0
CCn1cc(C(=O)Nc2ccc(OC)cc2OC)c2cc(OC)c(OC)cc2c1=O | 0
Cc1ccc(-c2nc3ccccn3c2Nc2ccc(F)cc2)cc1 | 0
SMILES | CBX7 inh
COc1ccc(-c2nnc(SCC(=O)N3CC(C)CC(C)C3)o2)cc1 (stereo not drawn) | 0
CC(=O)N1CCc2cc(S(=O)(=O)NC(C(=O)O)c3ccccc3)ccc21 (stereo not drawn) | 0
CN(C1CCCCC1)S(=O)(=O)c1ccc(C(=O)Nc2nc(-c3ccccn3)cs2)cc1 | 0
CC1CCC(NC(=O)C2c3cccn3CC(=O)N2Cc2ccc(F)cc2)CC1 (stereo not drawn) | 0
Cc1cccc(C)c1Nc1c(-c2ccccc2F)nc2cccc(C)n12 | 0
Cc1ccc(-c2nc3ccc(Br)cn3c2Nc2ccccc2C)cc1 | 0
c1csc(-c2nc3ccccn3c2Nc2ccc3c(c2)OCCO3)c1 | 0
CCN(CC)CCCNC(=O)Cc1cn(C)c2ccccc12 | 0
Cc1nc2cc(-c3ccccc3)nn2c(C)c1CCC(=O)Nc1ccc(-c2nc3ccccc3[nH]2)cc1 | 0
Cc1ccc(Cn2cc(CCC(=O)NCc3cccnc3)c3ccccc32)cc1 | 0.261
Cc1ccc(NC(=O)c2ccc(CNc3c(N4CCC(C)CC4)c(=O)c3=O)cc2)cc1C | 0
CCc1ccc2c(c1)c(=O)c(S(=O)(=O)c1ccccc1)cn2CC(=O)Nc1ccc(F)cc1 | 0
Cc1ccc(S(=O)(=O)Nc2ccccc2CNc2cccc3cccnc23)cc1 | 0
c1ccc(Nc2nc(-c3cccs3)cs2)cc1 | 0
Cc1ccccc1NCc1nc2ccccc2n1Cc1ccccc1 | 0.42
CC(C)OCc1ccc(O)c2ncccc12 | 0.0041
Nc1c(C(=O)Nc2cccc3ccccc23)nnn1Cc1ccccc1 | 0
CCCCCCCOc1ccc(C(=O)Nc2nnc(C)s2)cc1 | 0
O=C(Cn1c2c(c(-c3ccccc3Cl)cc1=O)CCC2)N1CCCCCC1 | 0
Cc1cccc(C)c1Nc1c(-c2ccccn2)nc2ccccn12 | 0.23
Cc1ccc(-c2csc(NC(=O)c3cccc(Oc4ccccc4)c3)n2)cc1 | 0
CCOC(=O)c1cnc2ccc(C)cc2c1Nc1cccc(C)c1 | 0
Fc1ccc(Nc2c(-c3ccccn3)nc3ccccn23)cc1 | 0.059
CC1=Nc2cc(C(=O)NCc3ccc4c(c3)OCO4)ccc2Sc2ccc(Br)cc21 | 0
Cc1cccc(C)c1Nc1c(-c2cccs2)nc2ccccn12 | 0
